# Experimental data: paper PMC7862700, “An all-to-all approach to the identification of sequence-specific readers for epigenetic DNA modifications on cytosine”
# What was measured:
# Test in all cases: DAPPL (digital affinity profiling via proximity ligation, sequencing); 10 mM Tris-HCl pH 7.5, 50 mM NaCl, 1 mM DTT, 4% glycerol, room temperature, 30 min; GST-TFs on glutathione beads, 16-mer random dsDNA library, 0.1% formaldehyde crosslink after washing; high values mean tight binding
# Settings in all cases: protein: recombinant; tags: N-terminal GST; dsDNA, one strand shown
# FLI1 = biological target: T1, FLI1 (Homo sapiens, UniProt Q01543 1-452)
# T1 sequence: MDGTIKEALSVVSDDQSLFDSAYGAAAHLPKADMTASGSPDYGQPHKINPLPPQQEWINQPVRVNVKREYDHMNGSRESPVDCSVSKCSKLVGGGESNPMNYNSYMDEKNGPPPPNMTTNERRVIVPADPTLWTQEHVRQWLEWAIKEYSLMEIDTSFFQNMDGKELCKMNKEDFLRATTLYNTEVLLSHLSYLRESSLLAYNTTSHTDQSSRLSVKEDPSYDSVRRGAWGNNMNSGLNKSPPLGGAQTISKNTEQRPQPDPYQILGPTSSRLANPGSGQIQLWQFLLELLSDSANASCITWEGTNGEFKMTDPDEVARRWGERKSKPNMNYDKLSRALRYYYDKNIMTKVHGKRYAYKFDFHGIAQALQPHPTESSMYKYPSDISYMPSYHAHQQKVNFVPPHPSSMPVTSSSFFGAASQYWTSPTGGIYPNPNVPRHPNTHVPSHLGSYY
# In short: (§1)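 The binding signal reported is, for every hexamer, its read frequency for a factor over its read frequency for the tag-only sample. Reads came from pools of yeast-expressed, GST-fused human transcription factors on glutathione beads, barcoded with DNA and mixed with that sample, which were incubated with 200 nmole of a random double-stranded 16-mer DNA library in Tris/NaCl/DTT/glycerol buffer at room temperature for 30 min. After washing, the pools were crosslinked with 0.1% formaldehyde, proximity-ligated with BsaI/T4 ligase for 1 h at 37 °C, PCR-amplified and sequenced on an Illumina NextSeq500.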
# ELK1 = biological target: T2, ELK1 (Homo sapiens, UniProt P19419 1-428)
# T2 sequence: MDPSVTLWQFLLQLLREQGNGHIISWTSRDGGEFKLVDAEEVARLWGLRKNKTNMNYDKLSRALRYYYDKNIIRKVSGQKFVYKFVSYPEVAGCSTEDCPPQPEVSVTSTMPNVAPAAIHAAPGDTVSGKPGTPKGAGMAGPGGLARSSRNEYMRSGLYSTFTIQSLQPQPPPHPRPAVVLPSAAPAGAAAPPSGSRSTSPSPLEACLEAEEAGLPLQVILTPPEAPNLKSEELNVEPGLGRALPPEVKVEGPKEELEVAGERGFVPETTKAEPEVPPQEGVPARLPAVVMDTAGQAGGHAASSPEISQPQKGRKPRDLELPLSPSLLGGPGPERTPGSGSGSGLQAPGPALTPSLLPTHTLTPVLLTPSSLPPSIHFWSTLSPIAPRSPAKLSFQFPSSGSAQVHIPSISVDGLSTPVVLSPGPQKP
# In short: as §1
# GABPA = biological target: T3, GABPA (Homo sapiens, UniProt Q06546 1-454)
# T3 sequence: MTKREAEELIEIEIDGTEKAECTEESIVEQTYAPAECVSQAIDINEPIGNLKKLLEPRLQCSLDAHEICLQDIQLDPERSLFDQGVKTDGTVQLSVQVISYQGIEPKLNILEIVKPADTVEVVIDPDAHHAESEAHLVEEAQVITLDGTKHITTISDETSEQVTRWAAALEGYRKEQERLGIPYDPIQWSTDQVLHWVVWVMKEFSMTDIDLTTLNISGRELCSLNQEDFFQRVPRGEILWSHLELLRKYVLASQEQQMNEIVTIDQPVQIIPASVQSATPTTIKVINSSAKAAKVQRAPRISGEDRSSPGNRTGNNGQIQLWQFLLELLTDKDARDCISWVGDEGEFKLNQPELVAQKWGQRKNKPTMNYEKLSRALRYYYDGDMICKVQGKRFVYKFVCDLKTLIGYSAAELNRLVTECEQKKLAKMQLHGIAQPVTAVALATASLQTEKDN
# In short: as §1
# ERG = biological target: T4, ERG (Homo sapiens, UniProt P11308 1-479)
# T4 sequence: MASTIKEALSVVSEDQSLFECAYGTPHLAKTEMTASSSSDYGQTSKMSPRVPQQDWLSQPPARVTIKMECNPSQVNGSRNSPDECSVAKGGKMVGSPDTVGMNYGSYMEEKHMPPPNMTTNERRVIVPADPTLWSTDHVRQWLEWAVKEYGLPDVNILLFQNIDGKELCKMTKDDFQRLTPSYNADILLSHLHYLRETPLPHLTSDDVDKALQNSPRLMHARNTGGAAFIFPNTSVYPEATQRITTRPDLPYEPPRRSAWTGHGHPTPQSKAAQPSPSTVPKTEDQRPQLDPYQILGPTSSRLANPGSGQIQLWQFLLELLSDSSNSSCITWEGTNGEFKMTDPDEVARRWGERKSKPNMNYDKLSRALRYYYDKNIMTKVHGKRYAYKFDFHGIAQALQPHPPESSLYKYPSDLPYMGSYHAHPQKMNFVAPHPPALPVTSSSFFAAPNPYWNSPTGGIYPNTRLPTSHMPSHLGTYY
# In short: as §1
# ELF1 = ELF1 (Homo sapiens, UniProt P32519 1-619)
# In short: as §1
# EHF = biological target: T5, EHF (Homo sapiens, UniProt Q9NZC4 1-300)
# T5 sequence: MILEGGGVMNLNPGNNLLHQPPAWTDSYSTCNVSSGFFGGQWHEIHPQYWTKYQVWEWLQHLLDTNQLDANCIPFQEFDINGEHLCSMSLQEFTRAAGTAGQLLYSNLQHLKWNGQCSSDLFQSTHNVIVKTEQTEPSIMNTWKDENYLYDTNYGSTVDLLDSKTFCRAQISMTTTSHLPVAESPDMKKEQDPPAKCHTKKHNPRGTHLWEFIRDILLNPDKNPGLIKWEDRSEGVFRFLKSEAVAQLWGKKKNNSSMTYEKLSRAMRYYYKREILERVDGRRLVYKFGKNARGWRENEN
# In short: as §1
# SPI1 = SPI1 (Homo sapiens, UniProt P17947 1-270)
# In short: as §1
# SPIB = SPIB (Homo sapiens, UniProt Q01892 1-262)
# In short: as §1
# ELK3 = biological target: T6, ELK3 (Homo sapiens, UniProt P41970 1-407)
# T6 sequence: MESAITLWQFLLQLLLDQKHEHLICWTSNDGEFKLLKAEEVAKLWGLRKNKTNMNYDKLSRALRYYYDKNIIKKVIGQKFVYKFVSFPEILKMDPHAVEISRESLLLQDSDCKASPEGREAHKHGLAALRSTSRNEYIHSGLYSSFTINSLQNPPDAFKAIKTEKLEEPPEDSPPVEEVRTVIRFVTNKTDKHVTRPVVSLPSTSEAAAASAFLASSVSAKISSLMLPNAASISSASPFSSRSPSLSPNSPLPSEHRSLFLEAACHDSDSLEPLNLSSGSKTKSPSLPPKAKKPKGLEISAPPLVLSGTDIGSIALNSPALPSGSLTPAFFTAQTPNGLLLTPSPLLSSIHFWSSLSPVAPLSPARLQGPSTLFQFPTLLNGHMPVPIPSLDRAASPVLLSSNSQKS
# In short: as §1
# Chain of ELF1 (P32519 whole entry): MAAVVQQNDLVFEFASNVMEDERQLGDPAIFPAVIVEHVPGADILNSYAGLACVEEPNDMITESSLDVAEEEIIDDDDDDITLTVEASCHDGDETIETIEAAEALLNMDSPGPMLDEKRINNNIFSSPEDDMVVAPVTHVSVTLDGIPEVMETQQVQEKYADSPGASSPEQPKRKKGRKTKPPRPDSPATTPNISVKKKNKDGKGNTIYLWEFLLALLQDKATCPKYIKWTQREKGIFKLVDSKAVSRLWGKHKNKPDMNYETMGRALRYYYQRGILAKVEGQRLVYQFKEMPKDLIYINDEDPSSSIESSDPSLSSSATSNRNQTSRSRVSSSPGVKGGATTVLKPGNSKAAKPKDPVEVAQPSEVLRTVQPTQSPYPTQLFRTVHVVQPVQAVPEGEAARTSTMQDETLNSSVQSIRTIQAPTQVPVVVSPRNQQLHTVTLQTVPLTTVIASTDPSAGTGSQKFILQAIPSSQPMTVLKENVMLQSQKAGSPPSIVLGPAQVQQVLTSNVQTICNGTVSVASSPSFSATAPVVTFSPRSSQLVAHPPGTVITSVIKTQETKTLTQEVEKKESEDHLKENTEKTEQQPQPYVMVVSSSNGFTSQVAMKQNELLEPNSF
# Chain of SPIB (Q01892 whole entry): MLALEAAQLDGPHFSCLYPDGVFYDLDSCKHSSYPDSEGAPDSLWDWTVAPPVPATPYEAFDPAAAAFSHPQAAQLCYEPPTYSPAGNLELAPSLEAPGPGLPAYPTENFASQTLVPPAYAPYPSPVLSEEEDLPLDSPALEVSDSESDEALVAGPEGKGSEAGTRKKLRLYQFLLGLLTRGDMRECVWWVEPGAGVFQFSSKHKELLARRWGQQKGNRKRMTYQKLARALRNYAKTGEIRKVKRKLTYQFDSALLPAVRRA
sequence,measurement,setting,value
ACGGAA,binding signal,FLI1,"1.66 fold enrichment (6-mer frequency, TF over GST control)"
same,binding signal,ELK1,"1.69 fold enrichment (6-mer frequency, TF over GST control)"
same,binding signal,GABPA,"1.58 fold enrichment (6-mer frequency, TF over GST control)"
same,binding signal,ERG,"1.93 fold enrichment (6-mer frequency, TF over GST control)"
same,binding signal,ELF1,"1.62 fold enrichment (6-mer frequency, TF over GST control)"
same,binding signal,EHF,"2 fold enrichment (6-mer frequency, TF over GST control)"
same,binding signal,SPI1,"2.02 fold enrichment (6-mer frequency, TF over GST control)"
same,binding signal,SPIB,"1.93 fold enrichment (6-mer frequency, TF over GST control)"
same,binding signal,ELK3,"1.94 fold enrichment (6-mer frequency, TF over GST control)"
